This is an account of results in PubChem BioAssay AID1851 (National Center for Advancing Translational Sciences (NCATS), 2009).

Structures are written as SMILES. Out of some 16,000 compounds screened, about 5,100 (32%) were called active. Not shown: some 25% with an inconclusive outcome. Calls follow the shape of the dose curve; as a rule, active = well fitted curve in the direction sought with a large enough effect; inconclusive = small, poorly fitted or top-dose-only effect, or effect the other way; inactive = no such curve, though single readings can be large or run the other way. The list shows a part of the results.
% is scaled to controls: 0 for no effect and ±100 for the full control effect.

For the assay, the target named is Cytochrome P450 3A4 (Homo sapiens) (UniProt P08684). In words: Cytochrome panel assay with activity outcomes. As to conditions: recombinant CYP, pro-luciferin dealkylation, luminescence, p450-cyp3a4; series mostly up to 57.1 µM.
Sequence of Cytochrome P450 3A4 (Homo sapiens) (P08684 whole entry, looked up): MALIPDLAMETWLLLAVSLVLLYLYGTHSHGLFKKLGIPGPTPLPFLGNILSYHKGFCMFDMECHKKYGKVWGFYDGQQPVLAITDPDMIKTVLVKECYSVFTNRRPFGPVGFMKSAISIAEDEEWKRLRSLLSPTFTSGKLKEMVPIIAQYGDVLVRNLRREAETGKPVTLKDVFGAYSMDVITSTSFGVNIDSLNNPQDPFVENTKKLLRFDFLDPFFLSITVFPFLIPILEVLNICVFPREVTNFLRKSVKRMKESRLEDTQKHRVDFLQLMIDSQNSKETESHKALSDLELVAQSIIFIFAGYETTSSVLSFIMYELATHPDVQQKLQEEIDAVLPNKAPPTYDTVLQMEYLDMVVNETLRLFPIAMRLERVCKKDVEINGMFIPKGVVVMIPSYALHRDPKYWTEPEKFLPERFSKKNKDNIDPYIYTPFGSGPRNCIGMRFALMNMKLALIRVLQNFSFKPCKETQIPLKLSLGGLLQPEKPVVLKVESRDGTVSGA
As for `Cc1ccc(OCC(O)CNC(=O)c2ccccc2C(=O)O)cc1` (stereo unspecified), the AC50 is 28.2 µM (active).
Consider `CC(C)NC1(C(N)=O)CCN(Cc2ccccc2)CC1`, for which the activity, negative = inhibition was -7.69% [at 11.4 µM] (inactive).
As for `Cc1ccc(/C=C2\Sc3ccccc3C2=O)s1`, the AC50 was 20 µM (active).
As to `CC(C)Cc1nc(N2CCN(C(=O)c3ccccc3)CC2)c(C#N)c2c1CCC2`, the AC50 entry is “inactive”.
Consider `C[C@H](O/N=C1/[C@H]2O[C@@H]2[C@@H](O)[C@H]2[C@H]1CCn1c(=O)n(-c3ccccc3)c(=O)n12)c1cn([C@H]2COC[C@H]2O)nn1`, for which the activity, negative = inhibition was -7.71% [at 11.4 µM] (inactive).
In the case of `CC1CCCC(NC(=O)CCn2c(=O)oc3ccccc32)C1C` (stereo unspecified), the AC50 is 14.1 µM (active).
Still for that read-out and setting: to `S=C1SCN(Cc2ccccn2)CN1Cc1ccco1` belongs 20 µM (active); to `Cc1nn(C)c(Cl)c1NC(=O)OCc1ccc(F)cc1`, “inactive”; to `CCNc1ncc2nc(-c3ccccc3)c(=O)n(Cc3cccs3)c2n1`, 15.8 µM (active).
For the molecule `CCOC(=O)CCN1C(=O)[C@H]2[C@@H]3[C@H](O)C=CC(=O)[C@H]3CC[C@H]2C1=O`, the activity, negative = inhibition is -11.5% [at 11.4 µM] (inactive).
With `COC(=O)C1=C(C)NC(C)=C(C(=O)OCCSc2ccccc2)[C@@H]1C`, the AC50 is 10 µM (active).
For the molecule `CCOC(=O)c1cncc(C(=O)O)c1`, the activity, negative = inhibition is 1.77% [at 2.29 µM] (inactive).
Regarding `CCn1c(SCC(=O)OC)nnc1C1CCCCC1`, the AC50 entry is “inactive”.
Regarding `COc1ccc(CNc2ccnc(-c3cccnc3)n2)c(OC)c1`, the AC50 is 0.631 µM (active).
With `CC(C)NC(=O)N1CC[C@@]2(CCCN(C(=O)c3cccn3C)C2)C1`, the AC50 entry is “inactive”.
The same measure, in the same setting: to `Cn1nc(-c2ccccc2)c(C(=O)Nc2ccc(Cl)cc2)c1Cl` belongs “inactive”; to `COc1cccc(Nc2ncc3nc(C)c(=O)n(C4CC4)c3n2)c1`, 6.31 µM (active); to `COc1ccc(O[C@H]2C=C[C@@H](c3ccccc3)O[C@@H]2CO/N=C\[C@@H](C)[C@H](OCc2ccccc2)C(C)C)cc1`, 3.98 µM (active).
`COc1ccc(Cc2nc3ccc(S(=O)(=O)N4CCOCC4)cc3[nH]2)cc1OC`: the AC50 is 12.6 µM (active).
On the same count and under the same terms, to `C[C@@H](N)C(=O)O` belongs “inactive”.
Take `OC[C@@H](O)[C@@H](O)[C@@H](O)[C@@H](O)c1nc2ccc(Cl)cc2[nH]1`: the activity, negative = inhibition is -5.7% [at 11.4 µM] (inactive).
As for `Cc1ncc(CO)c(CO)c1O`, the activity, negative = inhibition is -2.22% [at 25.6 µM] (inactive).
Turning to `Cc1ccc(C(=O)Nc2ccc3nccnc3c2)cc1`, the AC50 was 14.1 µM (active).
On the same count and under the same terms, the same measure for `O=C(O)/C=C\C(=O)NCc1ccccc1`: “inactive”; for `CCCNC(=O)N1N=C(c2ccc(N)cc2)c2cc3c(cc2[C@H]1C)OCO3`: 1.26 µM (active).
Still for that read-out and setting: the same measure for `Cn1c[n+](C)cc1/C=N/O`: “inactive”.
On to `COc1ccc2c(c1)N(CC[C@H]1CCCCN1C)c1ccccc1S2`, for which the activity, negative = inhibition was -24.2% [at 11.4 µM] (inactive).
`c1cncc(-c2cncnc2NC2CCNCC2)c1`: the AC50 result is “inactive”.
The same measure, in the same setting: the same measure for `CN1CCc2cc(Cl)c(O)cc2[C@@H](c2ccccc2)C1`: “inactive”.
As to `CC(C)c1ccc(OCc2ccc(C(=O)N3CCN(c4ccccn4)CC3)cc2)cc1`, the AC50 entry was “inactive”.
As for `CCC(C)(C)n1nnnc1C(c1cc2cc3c(cc2[nH]c1=O)OCO3)N1CCCCC1` (stereo unspecified), the AC50 was 1.58 µM (active).
Still for that read-out and setting: to `Cn1cccc1C(=O)N1CCC2(CCN(C(=O)Nc3cccc(F)c3)CC2)CC1` belongs “inactive”; to `C=CC1=C(C(=O)O)N2C(=O)[C@@H](NC(=O)/C(=N\OCC(=O)O)c3csc(N)n3)[C@@H]2SC1`, “inactive”.
Same read-out and setting: to `CN(Cc1ccccc1)c1nc(-c2ccc([N+](=O)[O-])cc2)nc2ccccc12` belongs 1.12 µM (active).
The same measure, in the same setting: to `O=C(CN1CCN(S(=O)(=O)c2ccc(Cl)cc2)CC1)Nc1ccc2c(c1)OCO2` belongs 1 µM (active).
For the molecule `O=c1c([N+](=O)[O-])cc(C(F)(F)F)cn1Cc1c(Cl)cccc1Cl`, the AC50 was 14.1 µM (active).
On the same count and under the same terms, the same measure for `CC(C)(C)C(=O)NC(c1ccc(Cl)cc1)[C@]1(C)C[C@H]1C1CCCCC1` (stereo partly specified): 12.6 µM (active).
Turning to `CCOc1ccc(NC(=S)N(Cc2ccc(Cl)cc2)Cc2ccco2)cc1`, the AC50 is 3.55 µM (active).
In the case of `CC(C)[C@@H]1NC(=O)[C@H](CCCCN)NC(=O)[C@H](Cc2c[nH]c3ccccc23)NC(=O)[C@H](Cc2ccc(O)cc2)NC(=O)[C@H](C)N(C)C(=O)[C@H](Cc2ccccc2)NC1=O`, the AC50 is 3.98 µM (active).
The same measure, in the same setting: to `CCOC(=O)Oc1c(OC)cc(C(=O)O[C@H]2C[C@H]3CN4CCc5c([nH]c6cc(OC)ccc56)[C@@H]4C[C@H]3[C@@H](C(=O)OC)[C@@H]2OC)cc1OC` belongs “inactive”; to `O=C(Oc1ccccc1)N1CCC[C@@]2(CCN(c3ccccn3)C2)C1`, 10 µM (active); to `Cc1nn(C)c(C)c1CNC(=O)c1cnn2c1NC(c1ccccc1)CC2C(F)(F)F` (stereo unspecified), 12.6 µM (active).
Take `O=C(Nc1ccccc1)C(Cc1ccccc1)NC(=O)C12CC3CC(CC(C3)C1)C2` (stereo unspecified): the AC50 entry was “inactive”.
The same measure, in the same setting: to `CC1CCC2(CC1)N=C(N)Nc1nc3ccccc3n12` (stereo unspecified) belongs “inactive”; to `Cc1cc(/C=C(/C#N)C(=O)Nc2ccccc2)c(C)n1-c1cccnc1`, “inactive”; to `C=C1CC[C@H](O)C/C1=C/C=C1\CCC[C@]2(C)[C@H]1CC[C@H]2[C@@H](C)/C=C\[C@@H](C)C(C)C`, “inactive”.
Same read-out and setting: to `CC(C)(C)NC[C@H](O)COc1cccc2c1CCC(=O)N2` belongs “inactive”.
On the same count and under the same terms, to `O=C(c1cnccn1)N1CCC2(CC1)CN(Cc1cc(C(F)(F)F)cc(C(F)(F)F)c1)C2` belongs “inactive”.
Consider `Cc1cccc(Cn2ncc(Cl)c(Cl)c2=O)c1`, for which the AC50 was 14.1 µM (active).
Same read-out and setting: the same measure for `CC(C)(C)OC(=O)NCCc1nnc(SCC(=O)Nc2cccc(Cl)c2)o1`: 11.2 µM (active).
Same read-out and setting: the same measure for `COc1ccc(N2C(=O)CCC(C(=O)O)C2c2ccc(F)cc2)cc1` (stereo unspecified): “inactive”.
As for `CO[C@@H](C(C)C)[C@@H](C)[C@@H]1OC(=O)C[C@@H]1O`, the activity, negative = inhibition is -9.77% [at 11.4 µM] (inactive).
Consider `CNc1nc(-c2ccccc2Cl)nc2ccccc12`, for which the AC50 is 25.1 µM (active).
Consider `O=[N+]([O-])c1cccc2cn[nH]c12`, for which the AC50 entry was “inactive”.
In the case of `Cc1ccccc1C(C(=O)NC1CCCC1)N(C(=O)Cc1cccs1)c1ccc2c(c1)OCCO2` (stereo unspecified), the AC50 was 1 µM (active).
Still for that read-out and setting: to `CCN1CCC[C@H]1CNC(=O)c1c(OC)ccc(Br)c1OC` belongs “inactive”.
In the case of `Cc1ccc(NC2=NC(c3ccccc3)n3c(nc(C)cc3=O)N2)c(C)c1` (stereo unspecified), the AC50 is 14.1 µM (active).
`O=C1C=C(Nc2nc(C(=O)O)cc(=O)[nH]2)c2ccccc2C1=O`: the activity, negative = inhibition is -12.4% [at 11.4 µM] (inactive).
On to `OCCCNc1ncnc2[nH]ncc12`, for which the activity, negative = inhibition is -20.7% [at 11.4 µM] (inactive).
Consider `Cc1nc(NS(=O)(=O)c2ccc(Br)cc2)c2c3c(sc2n1)CCC3`, for which the AC50 is 11.2 µM (active).
Turning to `CCn1cc(C(=O)N/N=C(/C)c2ccc(F)cc2)c(=O)c2cc(F)c(N3CCCC3)cc21`, the AC50 result is “inactive”.
For `COC(=O)[C@@]1(Cc2ccc(F)cc2)[C@@H]2[C@@H](CC(=O)[C@H]2CC(=O)C(=O)N2CCCC2)CN1C(=O)c1ccccc1`, the AC50 is 1.58 µM (active).
On the same count and under the same terms, the same measure for `O=C(c1csnn1)N1CCC2(CC1)CN(Cc1cc(C(F)(F)F)cc(C(F)(F)F)c1)C2`: “inactive”; for `CC1(C)CCCN(C(=O)c2coc(=O)c(Br)c2)C1`: “inactive”.
Regarding `COc1ccc(C(=O)N2CCC[C@@]3(CCN(Cc4cc(C(F)(F)F)cc(C(F)(F)F)c4)C3)C2)cc1`, the AC50 was 3.16 µM (active).
Consider `CCOc1ccc(C(C)=O)cc1N1C(=O)C2C3C=CC(O3)C2C1=O` (stereo unspecified), for which the activity, negative = inhibition is -20.8% [at 11.4 µM] (inactive).
Consider `CC(C)CCOc1ccc(NC(=O)C2OC3OC(C)(C)OC3C3OC(C)(C)OC23)cc1` (stereo unspecified), for which the activity, negative = inhibition was -3.7% [at 2.29 µM] (inactive).
Turning to `COc1ccc(NC(=O)OC(C)C)cc1`, the activity, negative = inhibition is -9.73% [at 2.29 µM] (inactive).
As for `Nc1nc(-c2cc(-c3cccc4ccccc34)nc(N)n2)cc(-c2cccc3ccccc23)n1`, the activity, negative = inhibition is 6.26% [at 11.4 µM] (inactive).
Same read-out and setting: to `Clc1ccc(Cl)c(SCCCN2CCNCC2)c1` belongs -17% [at 11.4 µM] (inactive).
Consider `CC(=O)Nc1c(I)c(C(=O)N[C@H]2[C@@H](O)[C@H](O)[C@H](CO)O[C@@H]2O)c(I)c(N(C)C(C)=O)c1I`, for which the AC50 entry was “inactive”.
The same measure, in the same setting: the same measure for `COc1ccc(OCC(=O)NNC(=O)c2ccc(-c3ccccc3)cc2)cc1`: “inactive”; for `COC(=O)CNC(c1ccccc1Cl)c1cc(Br)ccc1NC(=O)CCN1CCOCC1` (stereo unspecified): 3.55 µM (active); for `Cc1noc(C)c1-c1cncnc1N(C)Cc1ccco1`: 3.16 µM (active).
For the molecule `CCCCN(C(=O)Nc1ccc(OCC)cc1)C1CCN(C(C)=O)CC1`, the AC50 result was “inactive”.
On the same count and under the same terms, to `N#Cc1c(NC(=O)CCN2C(=O)c3ccccc3C2=O)oc(-c2ccccc2)c1-c1ccccc1` belongs 3.98 µM (active).
The same measure, in the same setting: the same measure for `O=C(c1ccco1)N1CCC[C@@]2(CCN(C(c3ccccc3)c3ccccc3)C2)C1`: 12.6 µM (active); for `COc1cc(CNC2CCCC2)cc(Cl)c1OCc1ccccc1Cl`: 5.62 µM (active); for `CS(=O)(=O)Nc1cccc(-c2ccc3ncnc(NC4CC4)c3c2)c1`: 6.31 µM (active).
Same read-out and setting: the same measure for `CC(C)(C)NC(=O)Cn1nnc(-c2ccccc2NC(=O)c2cnccn2)n1`: 3.98 µM (active); for `O=C(Nc1ccccc1)c1cc(-c2ccccc2Cl)no1`: “inactive”.
For `O=C(c1ccc(N2CCCCC2)c([N+](=O)[O-])c1)N(Cc1ccccc1)c1ccccn1`, the AC50 was 3.55 µM (active).
Still for that read-out and setting: the same measure for `COc1ccc(C(=O)NC(=S)NC(C)C)cc1Br`: “inactive”.
On to `COc1ccc(N2CCN(S(=O)(=O)c3ccc4c(c3)CCCC4)CC2)c([N+](=O)[O-])c1`, for which the AC50 was 4.47 µM (active).
For `Cc1nc2cnc(N(C)C)nc2n(CCC#N)c1=O`, the AC50 entry was “inactive”.
Take `CC(=O)OC[C@@H]1O[C@@H](O/N=C2/C[C@@H](O)[C@@H](O)[C@@H]3[C@@H]4C(=O)N(Cc5ccccc5)C(=O)[C@H]4CC[C@H]23)[C@H](OC(C)=O)[C@H](OC(C)=O)[C@@H]1OC(C)=O`: the activity, negative = inhibition is -25% [at 11.4 µM] (inactive).
For `COc1ccc(CCN=CC2=C(O)CC(C)(C)CC2=O)cc1`, the AC50 was 14.1 µM (active).
Consider `O=C(NNC(=O)c1ccncc1)c1ccncc1`, for which the activity, negative = inhibition was -9.5% [at 11.4 µM] (inactive).
Take `O=C1[C@H]2[C@H]3[C@H](O)[C@H](O)C/C(=N/OCc4ccccc4)[C@H]3CC[C@@H]2C(=O)N1Cc1ccc2c(c1)OCO2`: the AC50 was 1 µM (active).
Take `CC(=O)N1CCC2(CC1)CN(c1ccccn1)C2`: the AC50 entry is “inactive”.
Turning to `Clc1ccc(Cn2c(-c3cccnc3Cl)nc3ccccc32)c(Cl)c1`, the activity, negative = inhibition was -20.9% [at 2.29 µM] (inactive).
